Hits are enriched below; roughly 8.7% of the tested compounds scored in any of these assays.
VACV Venus inh = inhibitors of vaccinia virus (Venus reporter); Potency, µM (series often up to 36.5 µM), inactives show at the highest dose activity change, negative = inhibition, most hits filed as inhibitors; hit rate 0.46% among 330,000; Vaccinia virus Venus reporter expression, fluorescence; calls by dose curve; tested in A549 cells; note: nearly all actives have a fitted effect of over 30% in size
VACV mCherry inh = inhibitors of vaccinia virus infection (mCherry reporter signal); hit rate 0.63% among 310,000; Vaccinia virus mCherry reporter infection, fluorescence; Potency, µM (series often up to 36.5 µM), for the others: at the highest dose activity change, negative = inhibition, actives largely listed as inhibitors; calls by dose curve; tested in A549 cells; note: nearly all actives have a fitted effect of over 35% in size
AMA1-RON2 inh = inhibitors of Plasmodium falciparum AMA1-RON2 interaction; AlphaScreen AMA1-biotinylated RON2 peptide binding; Potency, µM (doses to about 58.2 µM), without a hit: top-dose activity change, negative = inhibition, usual class: inhibitors; hit rate 0.2% among 360,000; AID 720542;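 note: 0% = vehicle wells and -100% = peptide control; nearly all actives have a fitted effect of over 45% in size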
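AMA1 (3D7) with his tag at 25 nM final met compounds first, then biotinylated RON2 peptide at 25 nM; detection used donor plus acceptor beads, 10 µg/mL apiece, read by AlphaScreen after 30 min at room temperature.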
Pf growth 48h = P. falciparum growth inhibition at 48 hours (one generation); P. falciparum luciferase growth in erythrocytes, 48 h; hit rate 5.9% among 310,000; Potency, µM (top dose mostly 28.7 µM), for the others: top-dose activity change, negative = inhibition, usual class: inhibitors
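Here the parasites carry a stable luciferase gene and grow inside erythrocytes in Albumax-based RPMI medium with compound for one erythrocytic cycle. Activity is scored as loss of luminescent signal.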
Pf growth 96h = inhibits malaria parasite growth, 96 h. P. falciparum luciferase reporter growth, 96 h. Potency, µM (top dose mostly 28.7 µM), for the others: at the top dose activity change, negative = inhibition, actives largely listed as inhibitors. hit rate 6.9% among 320,000. AID 504834
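Delayed-death screen, second-generation endpoint: infected erythrocytes, 2% hematocrit, 0.05% parasitemia final; 96 hours at 37 C, 5% CO2; luciferase detection reagent; luminescence decrease equals reduced growth.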
* = called active by the depositor; i = inactive; u = inconclusive; x = no result given; [ ] = remark or other dose. Unless noted, calls come from the whole dose curve; as a rule, active = well fitted curve in the direction sought with a large enough effect; inconclusive = small, poorly fitted or top-dose-only effect, or another doubt; inactive = no such curve, though single readings can be large; an effect the other way counts as inactive or inconclusive. Unless noted, % is set by controls: 0 for no effect and ±100 for the full control effect; potency is the fitted concentration of half-maximal effect.

SMILES | VACV Venus inh | VACV mCherry inh | AMA1-RON2 inh | Pf growth 48h | Pf growth 96h
CCn1ncc(/C=N\NC(=O)c2ccc3c(c2)c(C)c(C)n3Cc2ccccc2)c1C | -21% | -27% | -10% | x | u
NC(=O)c1ccc(Cc2ncc(C(F)(F)F)cc2Cl)s1 | 3% | x | -4% | -22% | 5.2µM*
Cc1ccc(CN2CCOc3ccc(C(C)(O)COc4ccccc4)cc3C2)o1 (stereo not drawn) | 7% | -9% | x | x | x
CCOc1cc(C2NC(=O)N(C)C(C)=C2C(=O)OC)cc(Br)c1O (stereo not drawn) | -6% | -22% | -9% | 13µM* | 5%
COc1ccc(-n2nc(C(=O)Nc3ccccc3OC)c3c4ccccc4n(C)c3c2=O)cc1Cl | -8% | -6% | x | x | x
COc1ccc(-c2cc(C(=O)NNC(=O)c3csc(N4CCOCC4)n3)c3ccccc3n2)cc1OC | -1% | u | 133% | u | 13µM*
O=C(c1noc2c1CCc1ccccc1-2)N1CCCc2ccccc21 | x | x | 14% | 3.3µM* | x
COc1ccc(-c2nc3ccccc3o2)cc1NC(=O)c1ccc(-c2cccc(Cl)c2C)o1 | 3% | -6% | x | x | x
Cc1nn2c(Nc3ccccc3)c3c(nc2c1-c1ccccc1)CCC3 | 8% | -5% | 15%[11.6 µM] | -28% | 5.9µM*
O=C1C(=O)N(CCCn2ccnc2)C(c2ccc(Br)cc2)/C1=C(\O)c1ccc2c(c1)OCCO2 (stereo not drawn) | x | x | 0% | 0% | 9.3µM*
CC(C)(Cc1c[nH]c2ccccc12)NCC(O)COc1ccccc1C#N (stereo not drawn) | x | x | x | 17µM* | 7.6µM*
CCC(C)(C)n1nnnc1C(c1ccc(OC)c(OC)c1)N1CCN(c2cccc(OC)c2)CC1 (stereo not drawn) | -13% | x | -8% | 7.4µM* | 41%
COc1ccc([N+](=O)[O-])cc1-n1cnnn1 | 1% | i | 10% | 12% | 1.5µM*
O=C(O)c1ccccc1C(=O)Nc1ccccc1 | x | x | -11% | 15% | x
O=C(Cn1c(=O)c2cccn2c2cccnc21)NCc1cccc(F)c1 | -5% | -2% | x | x | x
Cc1ccc(S(=O)(=O)N2CCN(c3nc4ccccc4nc3-n3nc(C)cc3C)CC2)cc1 | -23% | x | 35% | 10µM* | 17%
CC1CCN(C(=O)c2ccc(Br)c(S(=O)(=O)N3CCOCC3)c2)CC1 | -2% | -8% | -19% | -9% | 8%
CC1CCC(C(C)C)C(OCC(O)CN2CCCC(C)C2)C1 (stereo not drawn) | -28% | u | 0% | u | 13µM*
CCOCCCNC(=O)c1cc(Sc2ccc(F)cc2)nc2ccccc12 | -9% | -1% | 16% | 17% | 13µM*
O=S(=O)(c1cnc[nH]1)N1CCc2ccccc21 | -13% | -2% | 16% | -12% | 8.3µM*
COc1ccc(C(NC(=O)CC(C)C)NC(=O)CC(C)C)cc1OC | -10% | x | 9% | 16% | 10µM*
O=C(NCCn1ccc2ccccc21)c1ccc(S(=O)(=O)N2CCCCC2)cc1 | -5% | i | -18% | 12µM* | u
CCOC(=O)/C(=C\c1ccc([N+](=O)[O-])o1)NC(=O)c1ccccc1 | -8% | -20% | 3% | x | u
O=C1c2ccccc2C(=O)c2c1cccc2N1CCCC1 | -1% | i | 13µM* | 66% | 0%
CC(C)CCn1c(=O)c2sccc2n2c(CCCC(=O)Nc3ccc(F)c(Cl)c3)nnc12 | -14% | -8% | x | x | x
SMILES | VACV Venus inh | VACV mCherry inh | AMA1-RON2 inh | Pf growth 48h | Pf growth 96h
COc1cccc(-c2cc(C(=O)Nc3ccccc3)c3ccccc3n2)c1 | -7%[7.34 µM] | i[7.34 µM] | 23% | x | x
CC1Cc2cc(S(=O)(=O)NCc3ccc(F)cc3)ccc2N1C(=O)C1CCC1 (stereo not drawn) | -25% | -20% | x | x | x
O=C(c1ccc(Cl)c(S(=O)(=O)N2CCOCC2)c1)N1CCN(c2ccccn2)CC1 | x | x | 5% | 12µM* | 12µM*
COc1ccccc1OCc1ccc(C(=O)Nc2ccc(C)c(C)c2)o1 | -18% | -13% | x | x | x
COC(=O)c1ccc(CSc2nnc(CNC(=O)COc3ccc(Cl)cc3)o2)o1 | -13% | -4% | 0% | -12% | 5.9µM*
CC(C)c1ccc(C(C(=O)NC2CCCCC2)N(C(=O)c2csnn2)C2CC2)cc1 (stereo not drawn) | -17% | -2% | -4% | 13µM* | 11%
CC1/C(=N/O)CC(c2ccccc2)N(C)C1c1ccccc1 (stereo not drawn) | -9% | -13% | -5% | 13µM* | u
N=c1c(C(=O)NCCN2CCOCC2)cc2c(=O)n3ccccc3nc2n1Cc1ccc(F)cc1 | -2% | -17% | 51% | 9.3µM* | 10µM*
CCC(=O)NC(c1ccc(Cl)cc1Cl)c1ccc2cccnc2c1O (stereo not drawn) | u | 2µM* | 8% | 2.9µM* | 139%
Cc1nn(-c2ccccc2)c(N2CCCC2)c1/C=N/NC(=O)c1ccccc1O | -16% | -14% | 31% | 8.3µM* | 13µM*
O=C(Nc1ccccc1N1CCOCC1)c1ccc([N+](=O)[O-])o1 | u | 11µM* | 7% | -1% | 37%
O=C(COc1ccc(Br)cc1Cl)NC1CCN(Cc2ccccc2)CC1 | 0% | u | 5% | u | 12µM*
O=C1[C@H]2[C@@H](c3ccc(F)cc3)N3C(=O)N(c4cccc(F)c4)C(=O)[C@@]3(Cc3ccccc3)[C@H]2C(=O)N1C1CCCCC1 | -11% | i | -2% | u | u
Cc1ccc(C2(C)NC(=O)N(CC(=O)N3CCN(S(=O)(=O)c4ccccc4[N+](=O)[O-])CC3)C2=O)cc1 (stereo not drawn) | x | x | -4% | x | x
O=C1CC(C(=O)N2CCOc3ccc(CN4CCC(Oc5cccnc5)CC4)cc3C2)c2ccccc21 (stereo not drawn) | 2% | -10% | x | x | x
C=C(C)COc1cc2oc(=O)c(CC(=O)N3C[C@H]4C[C@@H](C3)c3cccc(=O)n3C4)c(C)c2cc1Cl | -12% | -22% | -2% | -17% | 10µM*
CCCCOC(=O)c1[nH]c2c(c1C)C(=O)CC(c1cc(OC)c(OC)c(OC)c1)C2 (stereo not drawn) | -27% | u | -10% | 2.9µM* | -21%
O=C(CSc1ccc(-c2ccccn2)nn1)Nc1nccs1 | -6% | -23% | -7% | 33% | 0%
O=C(CCC1CCCC1)Nc1cc(C(F)(F)F)ccc1N1CCOCC1 | -3% | -13% | -17% | 12µM* | 13µM*
CS(=O)(=O)c1ccc([C@@H](O)[C@@H](COC(=O)CN)NC(=O)C(Cl)Cl)cc1 | x | x | x | u | 1.9µM*
O=C(COc1ccc(Br)cc1)Nc1ccc2c(c1)C(=O)NC2=O | -4% | -12% | 10% | -4% | 3%
COC(=O)c1ccc(NC(=O)CN2CCN(c3ccccc3C)CC2)cc1 | -10% | -11% | 3% | 16% | 9.3µM*
CCCc1nn2c(=O)cc(COC(=O)c3cccc(NC(=O)c4cccs4)c3)nc2s1 | -13% | i | x | x | x
Cc1ccc(CN(Cc2cc3cc(C)ccc3[nH]c2=O)C(=O)N2CCOCC2)cc1 | x | x | 0% | 6.6µM* | u
CCc1ccc(C(=O)c2cn(Cc3ccc(F)cc3)c3cc(OC)c(OC)cc3c2=O)cc1 | -27% | -20% | x | x | x
N/C(=N\OC(=O)N1CCOCC1)c1ccc(Br)cc1 | -19% | 6% | 4% | u | 43%
CCn1c(C(c2ccccc2)c2ccccc2)n[nH]c1=S | -1% | x | 38% | x | u
Cc1cccc(C)c1OCC(=O)N(Cc1ccccc1F)C1CCS(=O)(=O)C1 (stereo not drawn) | -4% | 0% | x | x | x
CCOC(=O)c1[nH]c2c(c1Cc1ccccc1OC)C(=O)CC(c1ccc(OCC)cc1)C2 (stereo not drawn) | -9% | -26% | x | x | x
CCS(=O)(=O)c1ncc(Cl)c(C(=O)N2CCN(c3ccc(OC)cc3)CC2)n1 | -24% | -23% | x | x | x

Bioassay records (PubChem BioAssay)
